Results on 30 compounds are retold here after PubChem BioAssay (NCATS).

SMILES strings stand for the structures. Inconclusive results are not listed. Activity calls are given as the source filed them. Calls come from the whole dose curve; as a rule, active = well fitted cell-killing curve with a large enough effect; inconclusive = small, poorly fitted or top-dose-only effect, or effect the other way; inactive = flat fitted curve, though single readings scatter.

Experiment in all cases: Primary qHTS to identify gynecologic anti-cancer compounds using libraries of approved drugs and bioactive compounds (AID 1345084); note: nearly all actives have a fitted effect of over 55% in size
Details in all cases: Gynecologic cancer cell panel viability, ATPlite luminescence, 48 h; series mostly up to 57.5 µM

One assay deals with OV90. The method, boiled down:
(§1)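 ATP-based viability (ATPlite), 1,000 cells/well, 16 h pre-incubation, 48 h compound at 37 C, 5% CO2, 15 min RT before read.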

The next assay concerns PA-1. The method, boiled down: as §1
The subject of another assay is Tov-21-G. The method, boiled down:
as §1

A further assay deals with Tov112D. The method, boiled down: as §1
Another assay concerns SKOV3. The method, boiled down: as §1
Potency is the fitted concentration of half-maximal effect.

On to `NC(=O)c1nc(Nc2ccccc2)sc1NC(=O)C1CCCCC1`, for which the Potency entry in the assay on OV90, with PA-1, with Tov-21-G and in the assay with Tov112D was “inactive” each time.
For `O=C(NNc1nc2cc(F)ccc2n2cccc12)c1cnccn1`, the Potency in the assay on OV90 is 5.01 µM (active); in the assay on PA-1, 3.55 µM (active); with Tov-21-G, 8.91 µM (active); in the assay with Tov112D, 6.31 µM (active).
Turning to `CC(C)c1ccc(NC(=O)c2cccs2)c(-c2nc3ccccc3[nH]c2=O)c1`, the Potency entry in the assay with OV90, in the assay on PA-1, in the assay on Tov-21-G and in the assay with Tov112D was “inactive” each time.
For the compound `COc1cc(/C=C/C(=O)NCCn2c(C(F)(F)F)cc3ccccc32)cc(OC)c1OC`, the Potency result in the assay on OV90, with PA-1, with Tov-21-G and in the assay with Tov112D was “inactive” each time.
`O=c1cc(OCc2ccc(F)cc2)ccn1-c1ccc(OCCN2CCCC2)cc1`: the Potency entry in the assay on OV90, in the assay with PA-1, with Tov-21-G and with Tov112D was “inactive” each time.
Turning to `O=C(c1ccc(F)cc1)N1CCCC(c2nc(-c3ccc(F)cc3)no2)C1` (stereo not given), the Potency result in the assay with OV90, with PA-1, in the assay on Tov-21-G and in the assay with Tov112D was “inactive” each time.
For `CC(=O)O[C@@H]1C[C@@]2(C)C(CC[C@]3(C)C2CC=C2C4CC(C)(C)CC[C@]4(C(=O)O)CC[C@]23C)C(C)(C)[C@H]1O` (stereo not given in full), the Potency result with OV90, in the assay on PA-1, with Tov-21-G and in the assay with Tov112D was “inactive” each time.
On to `Cn1nc(C(C)(C)C)cc1C(=O)N[C@@H](Cc1cccc(Cl)c1)C(=O)NCC#N`, for which the Potency result with OV90, with PA-1, in the assay on Tov-21-G and with Tov112D was “inactive” throughout.
Regarding `Cc1ccnn1-c1ccc(C(=O)N2CCN(S(=O)(=O)c3ccc(Cl)c(C(F)(F)F)c3)CC2)cc1`, the Potency result in the assay on OV90, in the assay with PA-1, in the assay on Tov-21-G and with Tov112D was “inactive” throughout.
On to `CCOc1cccc(NC(=O)c2ccc(N3CCCC3)c(C(F)(F)F)c2)c1`, for which the Potency entry in the assay on OV90, with PA-1, in the assay on Tov-21-G and in the assay on Tov112D was “inactive” throughout.
Regarding `C/C=C/C=C/C=C/C(=O)O[C@@H]1C=C2COC(=O)[C@]2(O)[C@@]2(C)CCCC(C)(C)[C@H]12`, the Potency result in the assay on OV90, with PA-1, with Tov-21-G and with Tov112D was “inactive” each time.
Regarding `C=C1CC[C@@H]2[C@](C)(CO)[C@H](O)CC[C@@]2(C)[C@@H]1CC(=O)C1=CCOC1=O`, the Potency entry in the assay on OV90 and in the assay on SKOV3 was “inactive” throughout.
`Cc1cnc(-c2ccccc2C(C)C)nc1NCc1ccc(-n2ccnn2)cc1`: the Potency entry with OV90, in the assay on PA-1, in the assay on Tov-21-G and in the assay on Tov112D was “inactive” in each case.
As for `O=C(Nc1nnc(-c2ccc3c(c2)OCCO3)o1)C1CCCCC1`, the Potency entry in the assay on OV90, in the assay on PA-1, with Tov-21-G and in the assay on Tov112D was “inactive” each time.
On to `COc1cc2c(Nc3cc(F)c(Cl)c(Cl)c3)ncnc2cc1OCC1CCCN(C)CCC1`, for which the Potency in the assay on OV90 was 15.8 µM (active); in the assay on SKOV3, 17.8 µM (active).
As for `CNC(C)C(=O)NC(C(=O)N1CCCC1C(=O)Nc1snnc1-c1ccccc1)C1CCCCC1` (stereo not given), the Potency result with OV90, in the assay with PA-1 and with Tov112D was “inactive” each time.
For the compound `CC(=O)O[C@H]1[C@H](O)C[C@@]2(C)C(CC[C@]3(C)C2CC=C2C4CC(C)(C)CC[C@]4(C(=O)O)CC[C@]23C)C1(C)C` (stereo not given in full), the Potency result in the assay on OV90 is “inactive”. Moreover, the Potency with SKOV3 is 11.2 µM (active).
Regarding `CN(C)CCN(Cc1ccc(-c2ccc(CNCCc3ccccc3)cc2)cc1)C(=O)CCC1CCCC1`, the Potency was 22.4 µM (active) in the assay on OV90 and 15.8 µM (active) in the assay with SKOV3.
Consider `Nc1nc(Cl)nc2c1ncn2C1OC(CO)C(O)C1F` (stereo not given), for which the Potency entry with OV90 was “inactive”. In addition, the values for the Potency with PA-1 and in the assay on Tov112D were 3.55 µM (active) and 0.398 µM (active), respectively.
Regarding `CCC(CC)C(c1ccc(Nc2nc3ccccc3s2)cc1)n1cncn1` (stereo not given), the Potency in the assay on OV90 is 31.6 µM (active); in the assay on PA-1, 22.4 µM (active); with Tov112D, 22.4 µM (active).
Regarding `CN(CC1COCCO1)S(=O)(=O)Nc1ccc2ccc3ncc(-c4cnn(C)c4)cc3c(=O)c2c1` (stereo not given), the Potency result in the assay on OV90 is “inactive”. Further, the Potency in the assay on SKOV3 is 15.8 µM (active).
For `C=C1CC[C@@H]2[C@](C)(CO)[C@H](O)CC[C@@]2(C)[C@@H]1C/C=C1/C(=O)OCC1O` (stereo not given in full), the Potency result in the assay on OV90 and with SKOV3 was “inactive” each time.
For `COc1cc2c(cc1OC)CN(C(=O)/C=C/c1c(-c3ccccc3)n(C)c3ncccc13)CC2`, the Potency result in the assay on OV90, in the assay with PA-1 and with Tov112D was “inactive” each time.
For the compound `CC(C)(C)[C@H](NC(=O)c1ccc(N)c(Cl)c1)C(=O)N1CCC[C@H]1C(=O)N[C@H](C#N)CC(=O)O`, the Potency result with OV90, in the assay on PA-1, in the assay on Tov-21-G and in the assay with Tov112D was “inactive” each time.
As for `CCc1cc2c(cc1CC)CC(NCC(O)c1ccc(O)c3[nH]c(=O)ccc13)C2` (stereo not given), the Potency result in the assay with OV90, with PA-1, with Tov-21-G and in the assay on Tov112D was “inactive” each time.
As to `N#Cc1ccc(O[C@@H]2c3ccccc3C[C@H]2N2CCC[C@@H](N)C2)c(Cl)c1`, the Potency result with OV90, in the assay with PA-1 and with Tov112D was “inactive” in each case.
In the case of `C=C(NC(=O)C(=C)NC(=O)c1csc(C2=NC3c4csc(n4)C4NC(=O)c5csc(n5)C(C(C)(O)C(C)O)NC(=O)C5CSC(=N5)/C(=C/C)NC(=O)C(C(C)O)NC(=O)c5csc(n5)C3(CC2)NC(=O)C(C)NC(=O)C(=C)NC(=O)C(C)NC(=O)C(C(C)CC)NC2C=Cc3c(C(C)O)cc(nc3C2O)C(=O)OC4C)n1)C(N)=O` (stereo not given), the Potency result in the assay on OV90 and in the assay on Tov112D was “inactive” in each case. For the same compound, in the assay on PA-1, the Potency is 28.2 µM (active).
With `C=C1C(=O)O[C@@H]2C3C(=C(C)[C@@H](O)[C@@H](OC(=O)/C(=C/C)COC(C)=O)[C@@H]12)C(=O)[C@H]1O[C@@]31C` (stereo not given in full), the Potency entry in the assay on OV90 is “inactive”. Besides, the values for the Potency with PA-1 and in the assay on Tov112D were 8.91 µM (active) and 12.6 µM (active), respectively.
Turning to `COc1ccc2nccc(C(=O)CC[C@@H]3CCN(CC#Cc4cc(F)cc(F)c4F)C[C@@H]3C(=O)O)c2c1`, the Potency result in the assay with OV90, in the assay with PA-1, with Tov-21-G and in the assay on Tov112D was “inactive” in each case.
`C=C1CO[C@@]2(O[C@H]3CC4C5CC=C6C[C@@H](O)C[C@@H](O[C@@H]7OC[C@H](O)[C@H](O[C@@H]8OC[C@@H](O)[C@H](O)[C@H]8O)[C@H]7O[C@@H]7O[C@@H](C)[C@H](OC(C)=O)[C@@H](OC(C)=O)[C@H]7OC(C)=O)[C@]6(C)C5CC[C@]4(C)[C@@H]3[C@@H]2C)[C@@H](O)[C@H]1OC1OC(C)C(O)C(O)C1O` (stereo not given in full): the Potency was 2.82 µM (active) in the assay with OV90, 3.55 µM (active) with PA-1 and 3.55 µM (active) in the assay on Tov112D.
